PubChem BioAssay (EPA / NIEHS)
Where “and” joins values, the source holds several entries; their conditions need not be identical. Identical values can stand only once. Some structures have more than one record in an assay (separate samples or runs), and their calls can disagree. Calls of active or inactive are those of the source. How the source made its calls: active means hit-call score of the fitted dose curve at least 0.9, where 1 is the maximum; inactive means score below 0.9.

Experiments:
[1] = BSK_hDFCGF_SRB: Viability Assessment in the BioMAP Diversity Plus: hDFCGF Assay (AID 2283061); details: primary human foreskin fibroblasts;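 further: cells exposed to compound for 24 h before the read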
Outline: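 Cells were dosed with test chemical, cultured 24 h, fixed with 10% TCA, then stained with 0.1% SRB and read at 560 nm. The fibroblasts were human foreskin primary cells, and DMSO served as baseline.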

[2] = read-out: TIMP metallopeptidase inhibitor 1 (TIMP1), TIMP1 (gene 7076); assay: BSK_hDFCGF_TIMP1: BioMAP Diversity Plus: hDFCGF Assay for TIMP metallopeptidase inhibitor 1 (TIMP1) Biomarker Activity (AID 2283062); details: primary human foreskin fibroblasts; actives raise or lower the signal
Outline: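 Fibroblasts from human foreskin are treated with test chemical and harvested at 24 h. TIMP-1 is quantified by ELISA, and gain or loss of signal is scored against DMSO.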

[3] = read-out: Matrix Metallopeptidase 1 (MMP1), MMP1 (gene 4312); assay: BSK_hDFCGF_MMP1: BioMAP Diversity Plus: hDFCGF Assay for Matrix Metallopeptidase 1 (MMP1) Biomarker Activity (AID 2283064); details: primary human foreskin fibroblasts; actives raise or lower the signal
Outline: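 Human foreskin fibroblasts exposed to chemical for 24 h; MMP1 detected by ELISA, with DMSO as baseline for bidirectional fitting.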

[4] = read-out: Vascular cell adhesion molecule 1 (VCAM1), VCAM1 (gene 7412); assay: BSK_hDFCGF_VCAM1: BioMAP Diversity Plus: hDFCGF Assay for Vascular cell adhesion molecule 1 (VCAM1) Biomarker Activity (AID 2283065); details: primary human foreskin fibroblasts; actives raise or lower the signal;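 on AC50: VCAM-1 protein level quantified by ELISA after 24 h chemical exposure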
Outline: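 Cells are dosed, cultured for 24 h, then VCAM-1 is quantified by ELISA; signal increases and decreases are both fitted relative to DMSO.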

[5] = read-out: Plasminogen activator inhibitor-1 (PAI1), SERPINE1 (gene 5054); assay: BSK_hDFCGF_PAI1: BioMAP Diversity Plus: hDFCGF Assay for Plasminogen activator inhibitor-1 (PAI1) Biomarker Activity (AID 2283066); details: primary human foreskin fibroblasts; actives raise or lower the signal
Outline: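 PAI-1 levels in human dermal foreskin fibroblasts were quantified by ELISA 24 h after dosing, with gain or loss analysed against DMSO. Overt cytotoxicity was checked by sulforhodamine B total-protein staining in parallel cultures.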

[6] = read-out: Intercellular Adhesion Molecule 1 (ICAM1), ICAM1 (gene 3383); assay: BSK_KF3CT_ICAM1: BioMAP Diversity Plus: KF3CT Assay for Intercellular Adhesion Molecule 1 (ICAM1) Biomarker Activity (AID 2283067); details: primary human keratinocytes with fibroblasts; actives raise or lower the signal
Outline: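 Dose the keratinocyte/fibroblast co-culture, wait 24 h, measure ICAM-1 by ELISA, then fit increases or decreases against DMSO. Cytotoxicity is checked in parallel cultures by SRB total-protein staining.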

[7] = read-out: Interferon-gamma inducible Protein 10 (IP10), CXCL10 (gene 3627); assay: BSK_KF3CT_IP10: BioMAP Diversity Plus: KF3CT Assay for Interferon-gamma inducible Protein 10 (IP10) Biomarker Activity (AID 2283068); details: primary human keratinocytes with fibroblasts; actives raise or lower the signal
Outline: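 Human keratinocyte plus foreskin fibroblast primary co-culture exposed to test chemical for 24 h; IP-10 measured by ELISA. Concentration-response fitted bidirectionally against DMSO control as baseline.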

[8] = read-out: Interleukin-1 alpha (IL1a), IL1A (gene 3552); assay: BSK_KF3CT_IL1a: BioMAP Diversity Plus: KF3CT Assay for Interleukin-1 alpha (IL1a) Biomarker Activity (AID 2283070); details: primary human keratinocytes with fibroblasts; actives raise or lower the signal
Outline: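 Readout is IL-1a level by ELISA, compared bidirectionally with DMSO as baseline. Cells: human keratinocytes co-cultured with foreskin fibroblasts, harvested 24 h post-dose.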

[9] = read-out: TIMP metallopeptidase inhibitor 2 (TIMP2), TIMP2 (gene 7077); assay: BSK_KF3CT_TIMP2: BioMAP Diversity Plus: KF3CT Assay for TIMP metallopeptidase inhibitor 2 (TIMP2) Biomarker Activity (AID 2283071); details: primary human keratinocytes with fibroblasts; actives raise or lower the signal
Outline: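 TIMP-2 measured by ELISA at 24 h in human keratinocyte/fibroblast primary co-cultures exposed to chemicals. Both increases and decreases were fitted against DMSO. Parallel cultures were stained with SRB for total protein as an overt-cytotoxicity check.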

[10] = read-out: C-C motif chemokine 2 (Homo sapiens) (UniProt P13500); assay: BSK_KF3CT_MCP1: BioMAP Diversity Plus: KF3CT Assay for Monocyte Chemoattractant Protein 1 (MCP1/CCL2) Biomarker Activity (AID 2283073); details: primary human keratinocytes with fibroblasts; actives raise or lower the signal
Outline: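 Keratinocytes and foreskin fibroblasts were co-cultured, dosed with chemical, and sampled 24 h later. MCP-1 was quantified by ELISA, and the endpoint was analyzed with bidirectional fitting using DMSO as negative control.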

[11] = read-out: Matrix Metallopeptidase 9 (MMP9), MMP9 (gene 4318); assay: BSK_KF3CT_MMP9: BioMAP Diversity Plus: KF3CT Assay for Matrix Metallopeptidase 9 (MMP9) Biomarker Activity (AID 2283074); details: primary human keratinocytes with fibroblasts; actives raise or lower the signal;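 on AC50: MMP9 protein level quantified by ELISA in the co-culture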
Outline: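 Values come from bidirectional fitting relative to DMSO of MMP-9 levels, which were measured by ELISA. Measurements were taken 24 h after chemical dosing of a keratinocyte and foreskin fibroblast co-culture.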

[12] = read-out: urokinase plasminogen activator (uPA), PLAU (gene 5328); assay: BSK_KF3CT_uPA: BioMAP Diversity Plus: KF3CT Assay for urokinase plasminogen activator (uPA) Biomarker Activity (AID 2283075); details: primary human keratinocytes with fibroblasts; actives raise or lower the signal
Outline: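 Values derive from bidirectional fitting against DMSO controls. Keratinocyte/foreskin fibroblast co-cultures received chemical; 24 h later uPA was detected by ELISA, with SRB total-protein staining in parallel wells for overt cytotoxicity.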

CD40, CD40 (gene 958) = assay: BSK_LPS_CD40: BioMAP Diversity Plus: LPS Assay for CD40 Biomarker Activity (AID 2283076); details: primary human HUVEC with PBMC; actives raise or lower the signal
Outline: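 CD40 signal, measured by ELISA, is fitted in both directions relative to DMSO vehicle. The system is an LPS-driven human vascular primary co-culture of endothelial cells and PBMC, sampled 24 h after compound addition.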

[13] = read-out: E-selectin (Homo sapiens) (UniProt P16581); assay: BSK_LPS_Eselectin: BioMAP Diversity Plus: LPS Assay for Eselectin Biomarker Activity (AID 2283077); details: primary human HUVEC with PBMC; actives raise or lower the signal
Outline: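 Signal of E-selectin, detected by ELISA, served as the endpoint; cells were umbilical vein endothelium with PBMC, read 24 h after treatment. DMSO defined baseline, and both increases and decreases were fitted.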

[14] = read-out: Interleukin-8 (IL8), CXCL8 (gene 3576); assay: BSK_LPS_IL8: BioMAP Diversity Plus: LPS Assay for Interleukin-8 (IL8) Biomarker Activity (AID 2283078); details: primary human HUVEC with PBMC; actives raise or lower the signal
Outline: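 Endothelial cells and PBMC from human donors are co-cultured, treated with chemicals and LPS, then assayed for IL-8 by ELISA after 24 h. Parallel SRB staining (0.1% SRB after 10% TCA fixation, 560 nm) flags cytotoxicity.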

[15] = BSK_LPS_SRB: Viability Assessment in the BioMAP Diversity Plus: LPS Assay (AID 2283079); details: primary human HUVEC with PBMC;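 further: total protein by sulforhodamine B absorbance as a cytotoxicity measure; measured one day after compound addition; fitted in both directions against DMSO so loss or gain of signal counts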
Outline: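 Overt cytotoxicity was gauged by sulforhodamine B total-protein staining in a primary human vascular endothelial and mononuclear cell co-culture 24 h post-dosing. Activity was fitted in both directions relative to DMSO.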

[16] = read-out: Monokine induced gamma interferon (MIG), CXCL9 (gene 4283); assay: BSK_hDFCGF_MIG: BioMAP Diversity Plus: hDFCGF Assay for Monokine induced gamma interferon (MIG) Biomarker Activity (AID 2283063); details: primary human foreskin fibroblasts; actives raise or lower the signal
Outline: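 MIG signal, determined by ELISA, reflects 24 h chemical exposure of human skin primary fibroblasts. DMSO serves as negative control and baseline.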

[17] = read-out: Interleukin-1 alpha (IL1a), IL1A (gene 3552); assay: BSK_LPS_IL1a: BioMAP Diversity Plus: LPS Assay for Interleukin-1 alpha (IL1a) Biomarker Activity (AID 2283080); details: primary human HUVEC with PBMC; actives raise or lower the signal
Outline: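 Measured: IL-1 alpha via ELISA at 24 h in LPS-activated human umbilical vein endothelium–PBMC co-culture. Baseline: DMSO, bidirectional fitting.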

[18] = BSK_KF3CT_SRB: Viability Assessment in the BioMAP Diversity Plus: KF3CT Assay (AID 2283069); details: primary human keratinocytes with fibroblasts;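 further: fitted for both signal gain and loss against DMSO baseline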
Outline: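 Overt cytotoxicity is assessed as total protein by sulforhodamine B staining in parallel human skin co-cultures at 24 h after dosing. DMSO serves as negative control and baseline.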

Measured: AC50

Sequence of E-selectin (Homo sapiens) (P16581 whole entry, looked up): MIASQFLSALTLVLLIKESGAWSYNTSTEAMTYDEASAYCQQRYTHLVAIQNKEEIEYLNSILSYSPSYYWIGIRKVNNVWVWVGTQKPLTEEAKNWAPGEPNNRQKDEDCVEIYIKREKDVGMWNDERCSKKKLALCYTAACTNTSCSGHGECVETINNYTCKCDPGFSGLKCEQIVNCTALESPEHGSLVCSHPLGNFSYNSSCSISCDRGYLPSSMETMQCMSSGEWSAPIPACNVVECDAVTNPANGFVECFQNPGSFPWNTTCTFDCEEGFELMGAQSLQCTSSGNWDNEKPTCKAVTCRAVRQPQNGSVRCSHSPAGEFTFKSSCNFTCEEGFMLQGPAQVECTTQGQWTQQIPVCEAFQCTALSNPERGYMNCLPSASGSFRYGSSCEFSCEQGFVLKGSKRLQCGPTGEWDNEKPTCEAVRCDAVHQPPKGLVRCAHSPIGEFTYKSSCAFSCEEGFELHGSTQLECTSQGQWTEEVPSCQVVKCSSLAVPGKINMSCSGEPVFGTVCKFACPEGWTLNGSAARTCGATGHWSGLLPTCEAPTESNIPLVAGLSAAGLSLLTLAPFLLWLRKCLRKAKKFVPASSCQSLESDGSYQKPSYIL

C[C@]12CC[C@@H]3c4ccc(O)cc4CC[C@H]3[C@@H]1C[C@@H](O)[C@@H]2O
inactive: [1] | [2] | [3] | [4] | [5] | [6] | [7] | [8] | [9] | [10] | [11] | [12] | CD40, CD40 (gene 958) | [13] | [14] | [15]

CCCCC(CC)C(=O)O (stereo unspecified)
inactive: [1] | [2] | [16] | [3] | [4] | [5] | [6] | [8] | [10] | [11] | [12] | CD40, CD40 (gene 958) | [13] | [14] | [15] | [17]

CC(C)(C)c1ccc(O)c(O)c1
inactive: [5] | [9] | [10] | [12]
active: [1] 31.8 µM | [2] 31.6 µM | [16] 31.2 µM | [3] 30.6 µM | [4] 15.5 µM | [6] 5.79 µM | [8] 13 µM | [11] 20 µM | CD40, CD40 (gene 958) 20 µM | [13] 33.4 µM | [14] 30.6 µM | [15] 31.4 µM

COCN(COC)c1nc(N(COC)COC)nc(N(COC)COC)n1
inactive: [1] | [2] | [16] | [3] | [4] | [5] | [6] | [8] | [10] | [11] | [12] | CD40, CD40 (gene 958) | [13] | [14] | [15]

O=C(c1ccccc1)c1ccccc1
inactive: [1] | [2] | [3] | [4] | [5] | [6] | [7] | [8] | [10] | [11] | [12] | CD40, CD40 (gene 958) | [13] | [14] | [15]

O=C(CC(=O)C(F)(F)C(F)(F)C(F)(F)F)c1cccs1
inactive: [1] | [2] | [3] | [4] | [5] | [6] | [18] | [8] | [10] | [12] | CD40, CD40 (gene 958) | [13] | [14] | [17]
active: [3] 7.77 µM | [11] 2.38 µM and 4.67 µM | CD40, CD40 (gene 958) 22.9 µM | [15] 26.4 µM and 37.3 µM

CCCCCCCCCCCCCCC
inactive: [1] | [2] | [16] | [3] | [4] | [5] | [6] | [8] | [10] | [11] | [12] | CD40, CD40 (gene 958) | [13] | [14] | [15]
